“And” between values parts separate entries of the source, which are not always exact repeats. Identical values can stand only once. Records with an inconclusive call do not appear. A call without a number means that no potency is given here. Some compounds were tested as several samples or in several runs, with calls that do not always agree. The source made the active and inactive calls. Calls come from the whole dose curve; as a rule, active = well fitted curve in the direction sought with a large enough effect in the repeat runs; inconclusive = weak or mixed curves; inactive = no such curve, though single readings can be large; an effect the other way counts as inactive or inconclusive.
Potency is the fitted concentration of half-maximal effect.

The nature of one experiment: qHTS RealTime-Glo MT Cell Viability Assay in HepG2 cells - 32 hour (AID 1224877). Note: nearly all actives have a fitted effect of over 55% in size. Conditions: RealTime-Glo luminescence; series mostly up to 76.8 µM. The essentials: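 qHTS, HepG2, 600 cells/well, RealTime-Glo (NanoLuc + prosubstrate) added with cells; 5 h preincubation; DMSO compound addition; 37 C; luminescence at 0/8/16/24/32/40 h.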
`CCCCCCCCCCCCCCCCCCn1cc[n+](C)c1`: the Potency was 24.4 µM (active).
For `COC[C@H](C)N(C(=O)CCl)c1c(C)csc1C`, the Potency entry is “inactive”.
With `C[C@H]1CC[C@@H]2[C@@H](C)[C@H]3[C@H](C[C@H]4[C@@H]5CC=C6CC(O[C@@H]7O[C@H](CO)[C@H](O)[C@H](O[C@@H]8O[C@H](CO)[C@@H](O)[C@H](O)[C@H]8O)[C@H]7O[C@H]7O[C@@H](C)[C@H](O)[C@@H](O)[C@H]7O)CC[C@]6(C)[C@H]5CC[C@]34C)N2C1` (stereo partly specified), the Potency was 50.6 µM (active).
As to `Cc1cc(C)cc(OP(=O)(Oc2cc(C)cc(C)c2)Oc2cc(C)cc(C)c2)c1`, the Potency entry was “inactive”.
Regarding `Cc1ccc(C(=O)Cl)cc1`, the Potency entry is “inactive”.
As for `COP(N)(=S)OC`, the Potency entry is “inactive”.
Consider `NNC(=O)c1ccccc1`, for which the Potency result is “inactive”.
With `CCN`, the Potency result was “inactive”.
As to `N#Cc1ccccc1N`, the Potency result is “inactive”.
Same read-out and setting: in the case of `CN(CCCC(O)c1cccnc1)N=O` (stereo unspecified) it was “inactive”.
Take `S=C=Nc1cccc2ccccc12`: the Potency result was “inactive”.
For the molecule `O=C(CCCN1CCC2(CC1)C(=O)NCN2c1ccccc1)c1ccc(F)cc1`, the Potency result is “inactive”.
Take `CC(C)(C)OO`: the Potency result is “inactive”.
`C[C@]12CC[C@@H]3c4ccc(OC(=O)N(CCCl)CCCl)cc4CC[C@H]3[C@@H]1CC[C@@H]2O`: the Potency result is “inactive”.
For `ClCCN1CCOCC1`, the Potency entry was “inactive”.
Consider `[Hg+2].[I-].[I-]`, for which the Potency is 11 µM (active).
Regarding `Cl/C=C\CCl`, the Potency result was “inactive”.
The same measure, in the same setting: to `CC(O)C#N` (stereo unspecified) belongs “inactive”; to `c1ccc(OCC2CO2)cc1` (stereo unspecified), “inactive”.
`ClC1=C(Cl)[C@]2(Cl)[C@@H]3[C@@H]4C[C@@H]([C@H]5O[C@@H]45)[C@@H]3[C@@]1(Cl)C2(Cl)Cl`: the Potency is 49 µM (active).
The same measure, in the same setting: in the case of `CCOCCOC(C)=O` it was “inactive”.
For the molecule `CCC[CH2][Sn]([CH2]CCC)([CH2]CCC)[O]C(=O)c1ccccc1`, the Potency was 0.436 µM (active).
Turning to `CCCCCCCCCCBr`, the Potency entry is “inactive”.
For the molecule `Oc1ccc(I)cc1`, the Potency entry is “inactive”.
On to `O=c1[nH]c2ccccc2n1CCCN1CCC(n2c(=O)[nH]c3cc(Cl)ccc32)CC1`, for which the Potency entry is “inactive”.
On the same count and under the same terms, to `Cc1cc(Cl)ccc1O[C@H](C)C(=O)O` belongs “inactive”; to `CCCCCCCCCCCCCN1CC(C)OC(C)C1` (stereo unspecified), “inactive”.
Still for that read-out and setting: in the case of `O=c1ssc(Cl)c1Cl` it was 21.9 µM (active).
Turning to `C[C@@H](Oc1ccc(Cl)cc1Cl)C(=O)O`, the Potency result was “inactive”.
Still for that read-out and setting: to `COP(=O)(CCC(=O)NCO)OC` belongs “inactive”; to `C=COCCCl`, “inactive”; to `CNC(C)Cc1ccc2c(c1)OCO2` (stereo unspecified), “inactive”.
The same measure, in the same setting: to `CCCSP(=O)(OCC)SCCC` belongs “inactive”.
Same read-out and setting: to `CCS(=O)(=O)c1cccnc1S(=O)(=O)NC(=O)Nc1nc(OC)cc(OC)n1` belongs “inactive”; to `CCCCCCCCCCCCCCCC[N+](C)(C)C`, 43.6 µM (active) and 23.9 µM (active); to `O=c1[nH]c2ccccc2n1C1CCN(CCCC(c2ccc(F)cc2)c2ccc(F)cc2)CC1`, 34.7 µM (active) and inactive.
As for `CCOP(=S)(OCC)SCS(=O)(=O)C(C)(C)C`, the Potency result was “inactive”.
Regarding `CC(=O)Nc1ccc2c(c1)Cc1ccccc1-2`, the Potency entry was “inactive”.

A further experiment can be described thus: A CellTox Green Cytotoxicity Assay to monitor cytotoxicity in HepG2 cells - 24 hour (AID 1224878). Note: nearly all actives have a fitted effect of over 45% in size. Conditions: CellTox Green fluorescence; series mostly up to 76.8 µM. A digest of the protocol:
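Continuous culture of HepG2 cells with a membrane-impermeant DNA dye; rising fluorescence marks dead cells. Compound exposure lasted up to 40 h at 37 C, with reads every 8 h from 0 h.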
As for `CCCCCCCCCCCCCCCCCCn1cc[n+](C)c1`, the Potency was 24.4 µM (active).
As for `COC[C@H](C)N(C(=O)CCl)c1c(C)csc1C`, the Potency entry is “inactive”.
`C[C@H]1CC[C@@H]2[C@@H](C)[C@H]3[C@H](C[C@H]4[C@@H]5CC=C6CC(O[C@@H]7O[C@H](CO)[C@H](O)[C@H](O[C@@H]8O[C@H](CO)[C@@H](O)[C@H](O)[C@H]8O)[C@H]7O[C@H]7O[C@@H](C)[C@H](O)[C@@H](O)[C@H]7O)CC[C@]6(C)[C@H]5CC[C@]34C)N2C1` (stereo partly specified): the Potency is 11.3 µM (active).
With `Cc1cc(C)cc(OP(=O)(Oc2cc(C)cc(C)c2)Oc2cc(C)cc(C)c2)c1`, the Potency result is “inactive”.
Still for that read-out and setting: to `Cc1ccc(C(=O)Cl)cc1` belongs “inactive”.
As to `COP(N)(=S)OC`, the Potency result is “inactive”.
As to `NNC(=O)c1ccccc1`, the Potency entry was “inactive”.
Consider `CCN`, for which the Potency entry is “inactive”.
`N#Cc1ccccc1N`: the Potency result was “inactive”.
With `CN(CCCC(O)c1cccnc1)N=O` (stereo unspecified), the Potency entry was “inactive”.
Turning to `S=C=Nc1cccc2ccccc12`, the Potency entry is “inactive”.
As for `O=C(CCCN1CCC2(CC1)C(=O)NCN2c1ccccc1)c1ccc(F)cc1`, the Potency entry is “inactive”.
For `CC(C)(C)OO`, the Potency result is “inactive”.
As for `C[C@]12CC[C@@H]3c4ccc(OC(=O)N(CCCl)CCCl)cc4CC[C@H]3[C@@H]1CC[C@@H]2O`, the Potency result is “inactive”.
Turning to `ClCCN1CCOCC1`, the Potency entry was “inactive”.
Same read-out and setting: in the case of `[Hg+2].[I-].[I-]` it was 11 µM (active); in that of `Cl/C=C\CCl`, “inactive”; in that of `CC(O)C#N` (stereo unspecified), “inactive”.
Regarding `c1ccc(OCC2CO2)cc1` (stereo unspecified), the Potency result was “inactive”.
In the case of `ClC1=C(Cl)[C@]2(Cl)[C@@H]3[C@@H]4C[C@@H]([C@H]5O[C@@H]45)[C@@H]3[C@@]1(Cl)C2(Cl)Cl`, the Potency is 49 µM (active).
For the molecule `CCOCCOC(C)=O`, the Potency entry was “inactive”.
Same read-out and setting: in the case of `CCC[CH2][Sn]([CH2]CCC)([CH2]CCC)[O]C(=O)c1ccccc1` it was 0.692 µM (active); in that of `CCCCCCCCCCBr`, “inactive”; in that of `Oc1ccc(I)cc1`, “inactive”.
`O=c1[nH]c2ccccc2n1CCCN1CCC(n2c(=O)[nH]c3cc(Cl)ccc32)CC1`: the Potency was 21.3 µM (active).
Still for that read-out and setting: to `Cc1cc(Cl)ccc1O[C@H](C)C(=O)O` belongs “inactive”; to `CCCCCCCCCCCCCN1CC(C)OC(C)C1` (stereo unspecified), “inactive”; to `O=c1ssc(Cl)c1Cl`, 19.5 µM (active).
The same measure, in the same setting: in the case of `C[C@@H](Oc1ccc(Cl)cc1Cl)C(=O)O` it was “inactive”; in that of `COP(=O)(CCC(=O)NCO)OC`, “inactive”; in that of `C=COCCCl`, “inactive”.
In the case of `CNC(C)Cc1ccc2c(c1)OCO2` (stereo unspecified), the Potency entry was “inactive”.
For the molecule `CCCSP(=O)(OCC)SCCC`, the Potency entry was “inactive”.
The same measure, in the same setting: to `CCS(=O)(=O)c1cccnc1S(=O)(=O)NC(=O)Nc1nc(OC)cc(OC)n1` belongs “inactive”.
For `CCCCCCCCCCCCCCCC[N+](C)(C)C`, the Potency is 21.1 µM (active) and 23.9 µM (active).
For `O=c1[nH]c2ccccc2n1C1CCN(CCCC(c2ccc(F)cc2)c2ccc(F)cc2)CC1`, the Potency is 43.6 µM (active) and inactive.
Same read-out and setting: to `CCOP(=S)(OCC)SCS(=O)(=O)C(C)(C)C` belongs “inactive”; to `CC(=O)Nc1ccc2c(c1)Cc1ccccc1-2`, “inactive”.
